PubChem BioAssay AID602431 (Southern Research Specialized Biocontainment Screening …, 2012)
Results with a measured potency or affinity are listed apart. Results filed as inconclusive are left out. Unmarked numbers belong to inactive results. No rule for the calls is given here.

assay: Vero cell cytotoxicity, cytotoxicity control for M. tuberculosis inhibitor project, purified and synthesized samples, set 8 (AID 602431); conditions: series mostly up to 100 µM; viability: at the top concentration

| SMILES | viability [%] |
| --- | --- |
| O=C(c1ccc(CNc2c(N3CCOCC3)c(=O)c2=O)cc1)N1CCN(c2ccccc2)CC1 | 99.7 |
| O=C(CSc1nc2c(c(=O)[nH]1)CCCC2)NC1CCCCC1 | 85.2 |
| O=C(c1ccc(CNc2c(N3CCCC3)c(=O)c2=O)cc1)N1CCN(c2ccccc2)CC1 | 97.1 |
| COCCNC(=O)CSc1nc2ccccc2c(=O)[nH]1 | 91.8 |
| O=C(CSc1nc2c(c(=O)[nH]1)CCC2)NC1CCCCC1 | 95.9 |
| CC(C)CCNC(=O)CSc1nc2ccccc2c(=O)[nH]1 | 88.2 |
| O=C(NCc1ccc(C(=O)N2CCN(c3ccccc3)CC2)cc1)NC1CCCCC1 | 99.6 |
| COC(=O)C(Cc1ccccc1)NC(=O)CSc1nc2ccccc2c(=O)[nH]1 (configuration not stated) | 96.1 |
| O=C(c1ccc(CNc2c(N3CCOCC3)c(=O)c2=O)cc1)N1CCC(c2ccccc2)CC1 | 94.5 |
| O=C(CSc1nc2ccccc2c(=O)[nH]1)NC1CCOCC1 | 87.4 |
| CC(C)CCNC(=O)CSc1nc2c(c(=O)[nH]1)CCCC2 | 89.3 |
| CC(C)CCNC(=O)CSc1nc2c(c(=O)[nH]1)CCCCC2 | 93.8 |
